Values joined by “and” are separate entries in the source; they are usually repeats but may differ in a detail not shown here. Equal entries are not always repeated. Screen size: about 50,000 compounds; about 800 (1.6%) showed an effect of 50% or more. Shown is part of a subset that was picked to be rich in strong results.
The molecules below were run against Bcl-2-like protein 10 (Homo sapiens) (UniProt Q9HD36) (assay: Phenotype converters, Bcl-B/TR3 peptide binding displacement, primary biochemical FP (AID 1240;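 further: 0% = Bcl-B with tracer peptide and DMSO and 100% = tracer peptide lacking Bcl-B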)). Conditions: GST-Bcl-B / FITC-TR3 peptide fluorescence polarization; stronger effect = higher value; compound at 3.75 mg/L.
Bcl-2-like protein 10 (Homo sapiens), sequence (Q9HD36 whole entry, looked up): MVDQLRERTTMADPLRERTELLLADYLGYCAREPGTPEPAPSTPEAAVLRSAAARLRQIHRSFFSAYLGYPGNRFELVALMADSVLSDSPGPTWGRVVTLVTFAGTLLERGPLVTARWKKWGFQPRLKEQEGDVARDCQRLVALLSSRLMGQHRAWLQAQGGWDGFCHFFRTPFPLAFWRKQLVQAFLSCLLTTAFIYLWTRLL
In the case of Cc1ccc2nc(SCc3ccc([N+](=O)[O-])cc3)nc(C)c2c1, the displacement is reported as -7.5%.
With O=C(O)CCCCCN1C(=O)C(O)=C(C(=O)/C=C/c2ccccc2)C1c1cccc([N+](=O)[O-])c1 (stereo unspecified) the displacement was 96.1%.
Work on CC(=O)NC(NC(C)=O)c1ccc(F)cc1 yielded a displacement of -2.4%.
COc1ccc(C(=O)NC(=S)NCc2ccco2)cc1 was tested, and the displacement was 9.4%.
Molecule O=C(Nc1ccncc1)c1cc2c(ccc3ccccc32)oc1=O has a displacement of 9.6%.
Work on Cc1ccc(S(=O)(=O)N/N=C/c2ccc(-c3ccc([N+](=O)[O-])cc3Cl)o2)cc1 yielded a displacement of -9.8%.
Molecule COc1cc(OC)cc(C(=O)Nc2ccc(-c3nc4cc(C)cc(C)c4o3)cc2)c1 has a displacement of 55.3%.
Molecule Cc1ccc(-n2nc3ccc(NC(=O)c4ccco4)cc3n2)cc1 has a displacement of 49.3%.
Molecule Cc1cc(/C=C2\C(=O)NC(=O)N(c3ccc4c(c3)OCO4)C2=O)c(C)n1-c1ccccc1 has a displacement of 16.1%.
Molecule O=C(Cn1cc(/C=C2/C(=O)NC(=S)N(c3ccccc3F)C2=O)c2ccccc21)Nc1ccccc1 has a displacement of 30.7%.
Molecule CCOC(=O)C(CCOCCOc1c(C)cc(Cl)cc1C)C(=O)OCC has a displacement of -9.7%.
COc1cc(C=C2C(=O)NC(=O)NC2=O)ccc1OCc1c(C)no[n+]1[O-] showed a displacement of -3.9%.
With Cc1cccc(CN2CCN(Cc3ccncc3)CC2)c1 the displacement was -1.1%.
Molecule Cc1cccc(NC(=O)c2ccccc2NC(=O)c2cccs2)c1C has a displacement of 9.5%.
Molecule N/C(=N\OC(=O)c1ccc(Cl)c([N+](=O)[O-])c1)c1ccccc1 has a displacement of -3.2%.
Cc1c(Cl)cccc1N=Cc1ccc[nH]1 gave a displacement of 11.3%.
Oc1ccc2ccccc2c1C=Nc1ccc2oc(-c3ccccc3Br)nc2c1 gave a displacement of 120%.
In the case of C/C(=N\N=C1\NC(=O)C(CC(=O)Nc2ccc(Cl)cc2Cl)S1)c1ccc(Cl)cc1 (stereo unspecified), the displacement is reported as 15.5%.
Cc1cc(C(=O)NC2CCSC2=O)ccc1[N+](=O)[O-] (stereo unspecified) was tested, and the displacement was -2.7%.
CCOc1ccc(Nc2cc(=O)n(C)c(=O)n2C)cc1 gave a displacement of -4.6%.
Cc1cccnc1NC(=O)c1cc2c(ccc3ccccc32)oc1=O showed a displacement of 93%.
In the case of N#Cc1ccccc1NC(=O)c1ccc(-c2ccccc2)cc1, the displacement is reported as 12.6%.
In the case of O=C1NC(=Nc2ccc(F)cc2)S/C1=C/c1ccc(Br)cc1, the displacement is reported as 8%.
For CC(=O)Nc1ccc(S(=O)(=O)N(Cc2ccccc2)C(C)C)cc1, the displacement was 130%.
O=C1/C(=C/c2ccc(Br)o2)SC(=S)N1c1cccc(C(F)(F)F)c1 gave a displacement of 21.6%.
Work on COc1cc(/C=C2/C(=O)NC(=O)N(c3cccc(C)c3)C2=O)ccc1OCCOc1ccccc1 yielded a displacement of 19%.
CC(=O)NCCN=Cc1cc2n(c1O)-c1ccccc1C2=O gave a displacement of 167%.
O=C(C1=C(O)C(=O)N(c2nncs2)C1c1ccc(F)cc1)c1cccs1 (stereo unspecified) was tested, and the displacement was 109%.
In the case of CC(Sc1nnc(N)s1)c1ccccc1 (stereo unspecified), the displacement is reported as 5.2%.
For Cc1c(NC(=O)/C=C/c2ccccc2)c(=O)n(-c2ccccc2)n1C, the displacement was 2.7%.
In the case of CC(=O)NC1=NC(=O)/C(=C\c2ccc3c(c2)OCO3)S1, the displacement is reported as 130%.
Work on O=C(CCCN1C(=O)/C(=C\c2cccs2)SC1=S)Nc1nc2ccccc2s1 yielded a displacement of 12.7%.
COc1ccc(C(=O)/C=C/c2ccc(-c3ccc([N+](=O)[O-])cc3)o2)cc1 gave a displacement of 133%.
Work on CCCCOc1ccccc1NC(=O)C(c1ccccc1)c1ccccc1 yielded a displacement of -16.9%.
Cc1ccccc1NC(=O)CCCN1C(=O)/C(=C/c2cccc3c2OCO3)SC1=S gave a displacement of 94.9%.
For Cc1ccc(-c2nc(N/N=C/c3cccc(F)c3)c3ccccc3n2)cc1, the displacement was 5%.
COc1ccc(N2C(=O)c3ccccc3NC2c2ccc(OC)c(CN3C(=O)c4ccccc4C3=O)c2)cc1 (stereo unspecified) gave a displacement of -4.2%.
With COc1ccccc1N1C(=O)/C(=C/c2ccc(N(C)C)cc2)SC1=S the displacement was -8.2%.
With CCC(C)c1ccccc1OCCn1cc(/C=C2/SC(=S)NC2=O)c2ccccc21 (stereo unspecified) the displacement was 128%.
COC(=O)c1ccc(C2C(C(=O)OC(C)C)=C(C)N=C3SCCC(=O)N32)cc1 (stereo unspecified) gave a displacement of 11.3%.
In the case of CC(=NCCN1CCNCC1)C1=C(O)CC(C)(C)CC1=O, the displacement is reported as -4.3%.
CN(C)Cc1c(O)ccc2cc(-c3nc4ccccc4s3)c(=O)oc12 was tested, and the displacement was 110%.
COc1cccc2cc(-c3nc(-c4ccccc4)cs3)c(=O)oc12 was tested, and the displacement was 7.8%.
COc1cc(/C=C2\SC(NC(C)=O)=NC2=O)cc(Br)c1OC showed a displacement of 11.8%.
O=C1S/C(=C\c2ccc(Br)cc2)C(=O)N1c1ccc(Cl)cc1 was tested, and the displacement was -3.3%.
CC(C)(C)OC(=O)COc1ccc2cc(-c3nc4ccccc4s3)c(=O)oc2c1 showed a displacement of 92%.
In the case of CCOC(=O)NC(NC(=O)OCC)c1cccc([N+](=O)[O-])c1, the displacement is reported as -5.1%.
With CCOC(=O)C1=NNC2C(=O)N(c3ccc(C)c(C)c3)C(=O)C12 (stereo unspecified) the displacement was 4.5%.
CCC1=NN2C(=N)/C(=C/c3ccc(-c4ccc(F)c(Cl)c4)o3)C(=O)N=C2S1 showed a displacement of -0.2%.
Molecule CC1(C)Cc2ccccc2-c2nnc(-c3cccs3)n21 has a displacement of -8.6%.
Cc1ccc(S(=O)(=O)Oc2cccc(/C=c3/sc4nc5ccccc5n4c3=O)c2)cc1 gave a displacement of -0.5%.
For Cc1ccc(-c2ccc(OCC(=O)Nc3ccccc3C(N)=O)cc2)cc1, the displacement was 4.4%.
COc1ccc(/C=C2/SC(=S)N(Cc3ccccc3)C2=O)c2ccccc12 showed a displacement of 60.2%.
With O=C(Nc1ccc(Cl)c(Cl)c1)c1cc2ccccc2o1 the displacement was 2.9%.
CN(C)c1ccc(NS(=O)(=O)c2ccc(N3C(=O)CCC3=O)cc2)cc1 gave a displacement of 19.2%.
Work on Cc1ccc(/C=N/NS(=O)(=O)c2ccc(C)cc2)cc1 yielded a displacement of 8%.
CCCCN(CC)c1cnn(-c2ccccc2)c(=O)c1N was tested, and the displacement was 10.6%.
Molecule Cc1ccc2nc(-c3ccc(C)c(NC(=O)c4ccc5ccccc5c4)c3)oc2c1 has a displacement of -11.3%.
Cc1ccc(CNC(=O)C(C)Oc2ccc(Cl)cc2Cl)cc1 (stereo unspecified) showed a displacement of -12.1%.
With O=C1N=c2ccccc2=C1c1sc(Nc2cccc(Cl)c2Cl)nc1O the displacement was 15.8%.
In the case of COC(=O)c1ccc(/C=c2\sc3nc(-c4ccc(C)cc4)nn3c2=O)cc1, the displacement is reported as 10.7%.
With CCOc1ccc(/C=C2/SC(NC(C)=O)=NC2=O)cc1OCC the displacement was 54.6%.
Work on COc1ccc(-c2cc(-c3ccc(Cl)cc3)c(C#N)c(N)n2)cc1 yielded a displacement of 6.4%.
With COc1ccc(C2CC(c3ccc(F)cc3)=NN2c2ccccc2)cc1OC (stereo unspecified) the displacement was 64.4%.
Work on O=C1c2ccccc2C(=O)c2c1cc(NC1CCCCC1)c1nsnc21 yielded a displacement of 15.8%.
With Nc1ccc(C(=O)Nc2cccc(O)c2)cc1 the displacement was 11.4%.
Brc1ccc(CN2CCN(C3CCN(Cc4ccccc4)CC3)CC2)cc1 was tested, and the displacement was -15.5%.
CCOC(=O)c1sc(NC(=O)COc2ccc(Cl)cc2C)c(C(=O)OCC)c1C showed a displacement of -5.1%.
CCOC(=O)C1=C(O)/C(=C/c2ccc(N(C)C)cc2)SC1=Nc1ccc([N+](=O)[O-])cc1 was tested, and the displacement was 15.5%.
With N#C/C(=C\c1ccccc1Cl)c1nc(-c2cccs2)cs1 the displacement was -9.2%.
With O=C(Nc1c(C(=O)N2CCOCC2)cnn1-c1ccccc1)c1cccs1 the displacement was 12.5%.
O=C1OC(c2cccc(Cl)c2)=N/C1=C\c1ccccc1[N+](=O)[O-] was tested, and the displacement was 7%.
O=C1CC(c2ccccc2)CC(O)=C1C=Nc1ccc(Br)cc1 (stereo unspecified) was tested, and the displacement was -3.8%.
With Cc1cc(=O)[nH]c(SCc2cccc(Oc3ccccc3)c2)n1 the displacement was -8% and 5.2%.
C=CCN1C(=O)/C(=C\c2cc(Cl)ccc2OCc2ccccc2F)SC1=S showed a displacement of 60.2%.
CCOC(=O)C1=C(O)/C(=C/c2cccc(Br)c2)SC1=Nc1ccc([N+](=O)[O-])cc1 showed a displacement of 63.1%.
CN(C)/C=C1\N=C(c2ccccc2Br)OC1=O gave a displacement of -1.7%.
CCCc1c(C)nc2c(Cl)cccc2c1SCC(=O)O was tested, and the displacement was -1.7%.
Work on COc1ccc(-c2occ(C(=O)O)c2C(=O)O)cc1 yielded a displacement of 0.2%.
Molecule COc1ccc(/C=C2\SC(=S)N(CC(=O)Nc3ncc(Cc4cccc([N+](=O)[O-])c4)s3)C2=O)cc1OC has a displacement of 9.7%.
With O=C1/C(=C/Nc2ccccc2NS(=O)(=O)c2ccc([N+](=O)[O-])cc2)CCc2ccccc21 the displacement was 8.1%.
O=C1NC(=O)N(c2ccc(Cl)cc2)C(=O)/C1=C\c1ccc(-c2ccc(C(=O)O)c(Cl)c2)o1 gave a displacement of -7.8%.
In the case of CCN(CC)c1ccc(NC(=O)c2ccc(Br)cc2)cc1, the displacement is reported as 9.2%.
O=c1[nH]c(/C=C/c2ccc(OCc3ccccc3)cc2)c([N+](=O)[O-])c(=O)[nH]1 was tested, and the displacement was 114%.
Cc1ccc(/C=C(\C#N)c2nc3ccccc3s2)cc1 was tested, and the displacement was 88.3%.
In the case of C=CCOc1c(Br)cc(/C=C2/N=C(c3ccccc3)OC2=O)cc1OC, the displacement is reported as -4.9%.
In the case of N#Cc1ccccc1N=C1CCCN1Cc1ccccc1, the displacement is reported as 17.4%.
O=C1c2ccccc2-c2onc3c(N4CCN(c5ccccc5)CC4)ccc1c23 showed a displacement of -8.2%.
For COC(=O)c1sccc1NC(=O)/C=C/c1ccc([N+](=O)[O-])cc1, the displacement was 5.4%.
CC(O)c1cccc(NC(=O)c2nn3c(c2Cl)NC(c2ccco2)CC3C(F)(F)F)c1 (stereo unspecified) showed a displacement of -0.1%.
COC(=O)C1=CNC=C(C(=O)OC)C1c1cccc(OCc2ccccc2)c1 was tested, and the displacement was 1.2%.
Work on O=C(O)CCN1C(=O)/C(=C/c2ccc(-c3ccc([N+](=O)[O-])cc3)o2)SC1=S yielded a displacement of -59.7%.
In the case of CCOC(=O)C1=C(C)N=c2s/c(=C\c3ccc(-c4ccccc4C(=O)O)o3)c(=O)n2C1c1cccc(OC)c1 (stereo unspecified), the displacement is reported as -23.4%.
COc1cc(C=C2C(=O)NC(=O)NC2=O)ccc1OCCO was tested, and the displacement was -2.4%.
Work on O=C1NC(=O)C(=Cc2ccc(OC(=O)c3cccc([N+](=O)[O-])c3)cc2)C(=O)N1 yielded a displacement of 1.8%.
CCOC(=O)C1=C(C)N=c2s/c(=C\c3ccc(Br)o3)c(=O)n2C1c1cccc(OC)c1 (stereo unspecified) showed a displacement of 10.7%.
COc1ccc(N2C(=O)NC(=O)/C(=C/c3ccc(-c4ccc(F)cc4)o3)C2=O)cc1 showed a displacement of 100%.
Work on Cc1onc(-c2c(Cl)cccc2Cl)c1C(=O)Nc1ccc(N(C)C)cc1 yielded a displacement of 12.1%.
For O=c1oc2ccccc2cc1-c1nn(-c2ccccc2)cc1/C=N/O, the displacement was 53%.
With O=C(ON=C1c2ccccc2-c2ccccc21)c1ccc(Cl)cc1Cl the displacement was 13.1%.
O=C(COc1ccc(Cl)cc1Cl)Nc1ccc2c(c1)OCO2 showed a displacement of 3.3%.
For Cc1ccc(/C=C(/C#N)C(=O)Nc2cccc(Br)c2)o1, the displacement was -37.3%.
With O=C1C(=O)N(c2nncs2)C(c2cccc(Br)c2)/C1=C(\O)c1ccc(F)cc1 (stereo unspecified) the displacement was 16.6%.
O=C1NN(c2ccccc2)C(=O)/C1=C\C=C\c1ccccc1 gave a displacement of 30.9%.
Molecule CCc1ccc(OCC(=O)Nc2ccc3ccccc3c2)cc1 has a displacement of 11.4%.
For O=C(/C=C\Nc1ccc2c(c1)OCO2)c1ccc(F)cc1, the displacement was -2.4%.

Source: PubChem BioAssay AID1240 (Sanford-Burnham Center for Chemical Genomics, 2008)
